# Sampled rows, rich in hits. Any-hit rate of the full collection: about 8%.
# HT1080NT lethal – kills 2HG-producing HT-1080-NT fibrosarcoma cells | HT-1080-NT fibrosarcoma viability, CellTiter-Glo ATP luminescence, 48 h | actives 1.6% (n = 360,000) | Potency, µM (highest dose often 46.1 µM), hits mostly cytotoxic;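 note: NT is the 2HG producing partner of a matched IDH1 knockdown line; nearly all actives have a fitted effect of over 55% in size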
#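 Toxicity toward the 2HG-producing NT line was scored as %Activity, normalised to DMSO and no-cell wells, from CellTiter-Glo luminescence after 48 hours' treatment.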
# KB-3-1 tox – kills parental KB-3-1 adenocarcinoma cells. KB-3-1 viability, CellTiter-Glo ATP luminescence, 72 h. Potency, µM (titrated, usually from 46.1 µM), usual class: cytotoxic. actives 1.4% (n = 400,000). AID 1347075; note: nearly all actives have a fitted effect of over 60% in size
#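 Cells are dispensed, compounds pinned in, plates held at 37 °C for 72 h, then CellTiter-Glo is added and luminescence read after 10 minutes. Cell line: parental KB-3-1 in phenol-red-free DMEM, 10% FBS.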
# MCF10A rereplic – DNA re-replication induction in MCF 10a cells. MCF 10A DNA re-replication, Hoechst nuclear intensity, 48 h. Potency, µM (series often up to 46.1 µM), usual class: activators. actives 2.9% (n = 350,000); note: nearly all actives have a fitted effect of over 50% in size
# SW480 rereplic – DNA re-replication induction in SW480 cells; SW480 DNA re-replication, Hoechst DNA content imaging, 48 h; Potency, µM (titrated, usually from 46.1 µM), actives largely listed as activators; actives 1.8% (n = 340,000); AID 624297; note: nearly all actives have a fitted effect of over 55% in size
#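 First, 250 cells per well were seeded. Next, compound or vehicle (23 nL) was pinned in, plates sat 48 hr at 37 C. Finally Hoechst was added for 40 min before fluorescence scanning.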
# KB-V1 MDR tox – kills drug-selected multidrug resistant KB-V1 cells; KB-V1 MDR cells viability, CellTiter-Glo, 72 h; Potency, µM (top dose mostly 46.1 µM), actives largely listed as cytotoxic; actives 3.4% (n = 400,000); AID 1347076; note: nearly all actives have a fitted effect of over 60% in size
#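 Cytotoxicity via CellTiter-Glo luminescence after 72 h compound exposure at 37 degrees C. Cells: drug-selected KB-V1 line, DMEM phenol-red free plus 10% FBS. Compounds tested at multiple concentrations; normalized data fitted to concentration-effect curves.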
# HT1080 IDH1KD tx – HT-1080 IDH1 knockdown cell toxicity (counter line); HT-1080 IDH1 knockdown viability, ATP luminescence, 48 h; Potency, µM (doses to about 46.1 µM), usual class: cytotoxic; actives 2% (n = 360,000); AID 686971
#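 % activity derives from luminescence (CellTiter-Glo), normalised to DMSO and no-cell wells. HT-1080-IDH1KD cells, 750/well, had 48 h compound exposure at 37 °C.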
# A number is an active result; 0 = inactive; ? = inconclusive; - = not tested or not shown; ! = not active in a repeat; [ ] = remark or other dose. Calls come from the whole dose curve; as a rule, active = well fitted curve in the direction sought with a large enough effect; inconclusive = small, poorly fitted or top-dose-only effect, or another doubt; inactive = no such curve, though single readings can be large; an effect the other way counts as inactive or inconclusive.
SMILES,HT1080NT lethal,KB-3-1 tox,MCF10A rereplic,SW480 rereplic,KB-V1 MDR tox,HT1080 IDH1KD tx
COc1ccc(-c2cc(C(F)(F)F)nc(-n3nc(C(F)(F)F)cc3C)n2)cc1,-,0,-,-,0,-
COc1ccc(NC(=O)Cn2nnc(-c3ccccc3NC(=O)c3ccco3)n2)cc1,?,4.1µM,10µM,?,?,?
CSc1ccccc1C(=O)N1CCN(c2cccc(Cl)c2)CC1,?,0,?,23µM,16µM,23µM
CCOC(=O)c1sc2nc(CC(C)C)c3c(c2c1N)CCC3,0,0,?,0,0,0
O=C(CCN1CCOCC1)c1ccc2c(c1)OCCO2,?,?,6.51µM,?,0,?
Cc1cccc(NC(=S)N=Nc2c(O)n(C)c3ccc(S(=O)(=O)N4CCOCC4)cc23)c1,0,?,0,?,0.73µM,0
COc1ccc(C(=O)NCCn2cc(SCC(=O)NCC3CCCO3)c3ccccc32)cc1OC (stereo not given),0,0,0,0,0,0
CC1CCCCN1C(=O)NC1CC(=O)N(c2ccc3c(c2)OCCO3)C1 (stereo not given),0,0,0,0,0,0
O=C(N/N=C\c1c[nH]c2ccccc12)c1ccc(O)cc1,0,0,0,0,0,0
Cc1ccc(N(CC(=O)Nc2ccccc2-c2ccccc2)S(=O)(=O)c2ccccc2)cc1,0,0,?,0,23µM,0[9.24 µM]
CCCCCCC[n+]1ccc(/C=C/c2c(C)[nH]c3ccccc23)c2ccccc21,-,8.2µM,-,-,?,-
CCOC(=O)COc1cccc2c(=O)n(CC(=O)NCCc3ccc(OC)c(OC)c3)ccc12,-,-,0,0,-,-
O=C1CN(C(=O)CSc2nnnn2-c2ccc(Cl)cc2)c2ccccc2N1,0,0,0,0,16.4µM,0
CC(C)Oc1cccc(C(=O)Nc2ccc3oc(-c4cccc(Cl)c4)nc3c2)c1,-,0,-,-,0,-
CCOC(=O)c1c(-c2ccc(OC)cc2)oc2cc(Br)c(O)cc12,0,0,15µM,0,0,0
Cc1ccc(C(=O)CC(=O)c2ccc(C)cc2O)cc1,0,?,0,0,0,?
O=C(/C=C\Nc1ccc2c(c1)OCO2)c1cccs1,?,?,0,0,0,6.5µM
Cc1cccnc1C(NC(=O)C1CCN(Cc2ccc(Oc3ccccc3)cc2)CC1)c1ccc(F)cc1 (stereo not given),21µM,?,-,-,?,?
C[C@]12CCC(=O)C=C1CCC1C2C(=O)C[C@]2(C)C1CC[C@]2(O)C(=O)CO (stereo not given in full),-,-,0,0,-,-
CCOC(=O)c1c(CCl)nc2ccccc2c1-c1ccccc1,0,0,?,?,0,0
Cc1ccccc1OCCn1cc(C=O)c2ccccc21,0,?,?,0,16µM,?
CC(=O)Nc1cc(NC(C)=O)cc(C(=O)OCC(=O)Nc2ccc(S(=O)(=O)NC3=NCCCCC3)cc2)c1,0,0,0,0,?,0
CN(NS(=O)(=O)c1ccc(Br)cc1)c1nc(C(F)(F)F)nc2ccccc12,?,?,0,0,?,18µM
Cc1ccc(C=Nc2ccccc2C(N)=O)s1,5.17µM,23.1µM,3.66µM,4.61µM,0,3.26µM
Cc1ccc(OCCN2CCN(C(=O)CCC(=O)Nc3nnc(CC(C)C)s3)CC2)cc1,?,?,?,0,8.2µM,9.2µM
SMILES,HT1080NT lethal,KB-3-1 tox,MCF10A rereplic,SW480 rereplic,KB-V1 MDR tox,HT1080 IDH1KD tx
O=C1C2C3CCC(C3)C2C(=O)N1c1ccc(OS(=O)(=O)c2ccccc2)cc1 (stereo not given),0,?,0,0,9.2µM,0
CN(C(=S)Oc1ccc(C(=O)Nc2ccccc2)cc1)c1ccccc1,0,?,0,?,2.9µM,0
COc1cc(C2CC(c3cccs3)=NN2C(=O)CCl)ccc1OC(F)F (stereo not given),1.6µM,?,16µM,0,15µM,2.6µM
CCOC(=O)CCc1ccc(NC(=O)/C=C/c2ccc([N+](=O)[O-])o2)cc1,8.2µM,?,9.2µM,7.31µM,?,2.91µM
COc1cccc(NC(=O)CN(C)C(=O)c2cc(S(=O)(=O)Nc3ccccc3OC)ccc2C)c1,0,0,0,0,0,0
O=C(COC(=O)c1ccccc1SCC(=O)N1CCCC1)Nc1ccccc1,0,0,0,0,0,0
